Test results as given in PubChem BioAssay (Tox21).
Several values for one entry are separate records, joined by “and”; a condition that tells them apart may be missing. Identical values can stand only once. Inconclusive results are not listed. Where a call stands in place of a potency, no number is given. More than one record can exist for a structure, and the calls need not agree. Activity calls are given as the source filed them. Calls follow the shape of the dose curve; as a rule, active = well fitted curve in the direction sought with a large enough effect in the repeat runs; inconclusive = weak or mixed curves; inactive = no such curve, though single readings can be large; an effect the other way counts as inactive or inconclusive. Non-standard residues stand in square brackets, D forms with d. Residues, ends and D or L forms follow the SMILES beside them. Orn = NCCC[C@H](N)C(=O)O

Tests used:
[1] = target: Nuclear receptor subfamily 1 group I member 2 (Rattus norvegicus) (UniProt Q9R1A7); assay: Rat pregnane X receptor (rPXR) activation by small molecules, qHTS assay (AID 1346983); conditions: rPXR luciferase reporter cells, One-Glo luminescence, 24 h; max activation: stronger effect = higher value; also: nearly all actives have a fitted effect of over 20% in size; also: potency is read from the fitted curve at half-maximal effect
Summary of the method: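 Cell-based rPXR activation assay: rPXR cells, 2,000 per well, rested 5hr at 37 C, then exposed to compounds in DMSO for 24 hr at 37 C. Luciferase activity read by One-Glo luminescence after 30 min at room temperature.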

[2] = target: Nuclear receptor subfamily 1 group I member 2 (Homo sapiens) (UniProt O75469); assay: CYP3A4 induction through human pregnane X receptor (PXR) by small molecules, qHTS assay (AID 1346984); also: nearly all actives have a fitted effect of over 40% in size
Summary of the method: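 DPX-2 reporter cells; 24h cpd, 37C; Luciferin-IPA 3uM final x3h; One-Glo 30 min RT; lumi read.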

[3] = target: Nuclear receptor subfamily 1 group I member 2 (Homo sapiens) (UniProt O75469); assay: Human pregnane X receptor (PXR) activation by small molecules, qHTS assay (AID 1346985); also: nearly all actives have a fitted effect of over 40% in size; also: potency is read from the fitted curve at half-maximal effect
Summary of the method: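 DPX-2 cells (HepG2 co-transfected with a PXR response element and a CYP3A4-promoter luciferase construct) were seeded at 2,000 per well, rested 5 hr at 37C, then exposed to DMSO-dissolved compounds for 24 hr. Activation was read as luciferase luminescence.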

[4] = target: Cytochrome P450 2C19 (Homo sapiens) (UniProt P33261); assay: Cytochrome P450 Family 2 Subfamily C Member 19 (CYP2C19) small molecule antagonists: luciferase reporter qHTS assay (AID 1671197); also: potency is read from the fitted curve at half-maximal effect; nearly all actives have a fitted effect of over 65% in size
Summary of the method: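 P450-Glo CYP2C19 screening system; proluciferin substrate; DMSO compound stocks; 10 min RT preincubation; NADPH regeneration, 1 h at 37C; luciferin detection reagent, 20 min RT; luminescence as RLU.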

[5] = target: Cytochrome P450 2C9 (Homo sapiens) (UniProt P11712); assay: Cytochrome P450 Family 2 Subfamily C Member 9 (CYP2C9) small molecule antagonists: luciferase reporter qHTS assay (AID 1671198); also: potency is read from the fitted curve at half-maximal effect; nearly all actives have a fitted effect of over 50% in size
Summary of the method: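 P450-Glo proluciferin substrate with CYP2C9 enzyme; 10 min RT preincubation, then NADPH regeneration 1 h at 37C; luciferin detection reagent 20 min RT, luminescence in relative luminescence units.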

[6] = target: Cytochrome P450 1A2 (Homo sapiens) (UniProt P05177); assay: Cytochrome P450 Family 1 Subfamily A Member 2 (CYP1A2) small molecule antagonists: luciferase reporter qHTS assay (AID 1671199); also: potency is read from the fitted curve at half-maximal effect; nearly all actives have a fitted effect of over 50% in size
Summary of the method: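 Signal from luciferin formed by CYP1A2 from a proluciferin substrate is read as luminescence, expressed in relative luminescence units. Compounds sit with enzyme 10 min, NADPH-driven reaction runs 1 h, all at room temperature.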

[7] = target: Voltage-gated inwardly rectifying potassium channel KCNH2 (Homo sapiens) (UniProt Q12809); assay: Human Ether-a-go-go-Related Gene (hERG) channel small molecule antagonists: fluorescence cell-based qHTS assay (AID 1671200); also: potency is read from the fitted curve at half-maximal effect; nearly all actives have a fitted effect of over 50% in size
Summary of the method: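 First, 1000 cells per well are seeded and cultured overnight at 37 C. Next, FluxOR II dye is loaded for 1 h at room temperature, protected from light. After 10 more minutes, stimulus is added and fluorescence is read.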

[8] = target: Cytochrome P450 3A4 (Homo sapiens) (UniProt P08684); assay: Cytochrome P450 Family 3 Subfamily A Member 4 (CYP3A4) small molecule antagonists: luciferase reporter qHTS assay (AID 1671201); also: series mostly up to about 120 µM; nearly all actives have a fitted effect of over 50% in size
Summary of the method: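 Enzyme and proluciferin substrate are mixed with test chemicals for 10 min, then NADPH regeneration system drives turnover for 1 h at room temperature. A detection reagent halts the reaction; luminescence after 20 min gives relative activity.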

Chain of Nuclear receptor subfamily 1 group I member 2 (Rattus norvegicus) (Q9R1A7 whole entry, looked up): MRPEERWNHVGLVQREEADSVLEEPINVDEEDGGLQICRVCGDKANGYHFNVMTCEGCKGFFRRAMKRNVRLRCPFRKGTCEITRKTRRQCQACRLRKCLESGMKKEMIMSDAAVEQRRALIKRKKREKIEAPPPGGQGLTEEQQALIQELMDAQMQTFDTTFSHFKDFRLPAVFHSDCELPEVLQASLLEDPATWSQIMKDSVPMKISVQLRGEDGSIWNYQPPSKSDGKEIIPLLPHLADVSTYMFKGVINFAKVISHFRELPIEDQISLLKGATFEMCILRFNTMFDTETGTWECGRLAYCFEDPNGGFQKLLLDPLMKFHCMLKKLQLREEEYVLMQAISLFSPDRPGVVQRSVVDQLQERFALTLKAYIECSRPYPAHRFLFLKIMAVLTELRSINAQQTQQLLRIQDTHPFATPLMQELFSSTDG
Chain of Cytochrome P450 2C19 (Homo sapiens) (P33261 whole entry, looked up): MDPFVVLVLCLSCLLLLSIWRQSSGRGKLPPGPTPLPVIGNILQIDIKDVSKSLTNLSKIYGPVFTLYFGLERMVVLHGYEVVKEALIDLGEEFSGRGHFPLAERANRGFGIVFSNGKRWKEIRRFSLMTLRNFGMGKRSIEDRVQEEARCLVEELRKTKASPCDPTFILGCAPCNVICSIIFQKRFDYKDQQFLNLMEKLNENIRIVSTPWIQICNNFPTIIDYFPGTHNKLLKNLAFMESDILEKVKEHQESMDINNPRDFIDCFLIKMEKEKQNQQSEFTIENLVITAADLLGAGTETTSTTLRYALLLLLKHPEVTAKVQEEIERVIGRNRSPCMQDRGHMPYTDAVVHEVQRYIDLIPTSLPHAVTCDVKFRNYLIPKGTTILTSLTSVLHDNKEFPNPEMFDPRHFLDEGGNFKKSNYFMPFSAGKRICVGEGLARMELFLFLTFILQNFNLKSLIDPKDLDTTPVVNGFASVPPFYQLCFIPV
Chain of Voltage-gated inwardly rectifying potassium channel KCNH2 (Homo sapiens) (Q12809 whole entry, looked up): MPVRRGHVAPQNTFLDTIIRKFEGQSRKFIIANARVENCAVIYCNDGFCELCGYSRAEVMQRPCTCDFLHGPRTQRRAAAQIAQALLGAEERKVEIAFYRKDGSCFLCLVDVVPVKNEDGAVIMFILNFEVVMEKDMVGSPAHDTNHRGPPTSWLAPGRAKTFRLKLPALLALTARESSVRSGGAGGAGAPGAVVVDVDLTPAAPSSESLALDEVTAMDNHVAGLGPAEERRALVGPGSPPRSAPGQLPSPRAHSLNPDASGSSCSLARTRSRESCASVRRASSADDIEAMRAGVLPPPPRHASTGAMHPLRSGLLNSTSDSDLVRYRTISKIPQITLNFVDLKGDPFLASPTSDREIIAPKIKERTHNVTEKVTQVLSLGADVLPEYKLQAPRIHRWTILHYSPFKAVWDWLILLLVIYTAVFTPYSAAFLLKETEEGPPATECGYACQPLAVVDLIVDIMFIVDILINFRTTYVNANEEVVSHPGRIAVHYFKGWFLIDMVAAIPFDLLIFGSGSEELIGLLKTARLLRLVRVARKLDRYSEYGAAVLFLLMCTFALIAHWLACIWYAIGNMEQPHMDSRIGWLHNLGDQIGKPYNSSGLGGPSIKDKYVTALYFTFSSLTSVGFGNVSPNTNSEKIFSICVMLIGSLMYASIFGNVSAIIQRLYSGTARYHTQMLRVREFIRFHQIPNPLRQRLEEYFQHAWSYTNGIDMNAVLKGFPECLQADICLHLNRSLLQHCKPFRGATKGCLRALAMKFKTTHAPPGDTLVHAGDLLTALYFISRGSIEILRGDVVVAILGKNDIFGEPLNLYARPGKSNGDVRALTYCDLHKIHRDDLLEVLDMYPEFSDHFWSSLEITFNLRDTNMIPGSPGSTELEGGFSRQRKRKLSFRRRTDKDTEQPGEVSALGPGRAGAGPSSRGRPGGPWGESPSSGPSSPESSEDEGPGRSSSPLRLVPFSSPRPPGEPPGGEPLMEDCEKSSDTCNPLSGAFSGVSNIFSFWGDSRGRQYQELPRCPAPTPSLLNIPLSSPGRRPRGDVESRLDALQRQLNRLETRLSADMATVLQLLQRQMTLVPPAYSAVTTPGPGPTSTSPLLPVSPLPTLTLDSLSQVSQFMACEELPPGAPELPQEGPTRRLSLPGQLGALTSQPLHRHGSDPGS
Chain of Cytochrome P450 2C9 (Homo sapiens) (P11712 whole entry, looked up): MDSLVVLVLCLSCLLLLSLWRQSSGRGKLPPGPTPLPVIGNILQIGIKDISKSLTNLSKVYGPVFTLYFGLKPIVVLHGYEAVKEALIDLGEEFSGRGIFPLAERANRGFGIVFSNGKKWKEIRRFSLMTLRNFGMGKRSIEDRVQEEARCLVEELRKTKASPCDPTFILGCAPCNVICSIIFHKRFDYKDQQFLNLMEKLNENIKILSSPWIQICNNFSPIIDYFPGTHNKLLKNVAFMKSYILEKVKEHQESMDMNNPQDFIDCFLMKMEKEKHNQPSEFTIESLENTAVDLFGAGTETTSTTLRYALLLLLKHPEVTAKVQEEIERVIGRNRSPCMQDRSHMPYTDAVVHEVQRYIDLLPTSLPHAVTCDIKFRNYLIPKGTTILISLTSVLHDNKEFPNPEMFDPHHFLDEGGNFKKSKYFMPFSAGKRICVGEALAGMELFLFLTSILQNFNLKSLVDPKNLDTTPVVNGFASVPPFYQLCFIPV
Chain of Cytochrome P450 1A2 (Homo sapiens) (P05177 whole entry, looked up): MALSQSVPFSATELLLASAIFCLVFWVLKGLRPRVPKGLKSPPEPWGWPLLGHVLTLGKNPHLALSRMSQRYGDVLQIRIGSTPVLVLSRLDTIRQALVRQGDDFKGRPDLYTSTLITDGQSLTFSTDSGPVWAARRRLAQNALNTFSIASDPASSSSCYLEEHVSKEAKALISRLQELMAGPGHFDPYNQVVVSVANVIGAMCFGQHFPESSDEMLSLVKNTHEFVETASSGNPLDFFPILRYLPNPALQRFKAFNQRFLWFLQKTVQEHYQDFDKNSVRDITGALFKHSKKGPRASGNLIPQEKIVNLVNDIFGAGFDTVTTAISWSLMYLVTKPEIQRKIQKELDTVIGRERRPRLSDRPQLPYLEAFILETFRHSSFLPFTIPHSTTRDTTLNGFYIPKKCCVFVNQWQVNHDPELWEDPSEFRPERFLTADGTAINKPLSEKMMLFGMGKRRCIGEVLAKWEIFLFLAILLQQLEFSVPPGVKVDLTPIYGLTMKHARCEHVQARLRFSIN
Chain of Cytochrome P450 3A4 (Homo sapiens) (P08684 whole entry, looked up): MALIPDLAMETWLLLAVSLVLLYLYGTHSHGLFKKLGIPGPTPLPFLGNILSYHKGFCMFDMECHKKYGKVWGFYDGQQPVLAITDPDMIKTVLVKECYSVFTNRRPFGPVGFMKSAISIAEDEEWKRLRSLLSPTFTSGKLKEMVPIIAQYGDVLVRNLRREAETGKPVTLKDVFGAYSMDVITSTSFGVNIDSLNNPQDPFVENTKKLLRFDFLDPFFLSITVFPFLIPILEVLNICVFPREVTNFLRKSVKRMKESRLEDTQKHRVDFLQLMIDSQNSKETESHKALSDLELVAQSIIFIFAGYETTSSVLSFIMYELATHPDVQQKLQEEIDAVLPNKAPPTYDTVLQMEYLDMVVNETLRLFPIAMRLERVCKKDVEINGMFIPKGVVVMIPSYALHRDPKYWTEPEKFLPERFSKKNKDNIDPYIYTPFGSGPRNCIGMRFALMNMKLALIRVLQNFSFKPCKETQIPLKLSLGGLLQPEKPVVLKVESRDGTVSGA

CC12CCC(C1)C(C)(C)C2=O (stereo not drawn)
max activation [1]: -2.76% (inactive) | Potency [2]: inactive | Potency [3]: inactive

Cc1ncc(C[n+]2csc(CCOP(=O)(O)O)c2C)c(N)n1
max activation [1]: -1.3% (inactive) | Potency [2]: inactive | Potency [3]: inactive

c1ccc(-n2cnnn2)cc1
max activation [1]: -5.33% (inactive) | Potency [2]: inactive | Potency [3]: inactive

CC[N+](CC)(CC)CCC(O)(c1ccccc1)C1CCCCC1 (stereo not drawn)
max activation [1]: -2.27% (inactive) | Potency [2]: inactive | Potency [3]: inactive

O=C(O)c1cc(O)c2c(c1)[C@H]([C@H]1c3cc(C(=O)O)cc(O)c3C(=O)c3c(O[C@@H]4O[C@H](CO)[C@@H](O)[C@H](O)[C@H]4O)cccc31)c1cccc(O[C@@H]3O[C@H](CO)[C@@H](O)[C@H](O)[C@H]3O)c1C2=O
max activation [1]: -0.0362% (inactive) | Potency [2]: inactive | Potency [3]: inactive

CO[C@H]1C[C@@H]2CC[C@@H](C)[C@@](O)(O2)C(=O)C(=O)N2CCCC[C@H]2C(=O)O[C@H]([C@H](C)C[C@@H]2CC[C@@H](O)[C@H](OC)C2)CC(=O)[C@H](C)C=C(C)[C@@H](O)[C@@H](OC)C(=O)[C@H](C)C[C@H](C)/C=C/C=CC=C1C
max activation [1]: -10.6% (inactive) and -9.93% (inactive) | Potency [2]: inactive | Potency [3]: inactive

N=C(N)n1cccn1
max activation [1]: -4.29% (inactive) | Potency [2]: inactive | Potency [3]: inactive

Cc1cccc(C)c1NC(=O)C1CCCCN1C (stereo not drawn)
max activation [1]: -1.93% (inactive) | Potency [2]: inactive | Potency [3]: inactive

NS(=O)(=O)c1cc(Cl)c(Cl)c(S(N)(=O)=O)c1
max activation [1]: -2.98% (inactive) | Potency [2]: inactive | Potency [3]: inactive

O=C1c2ccccc2C(=O)C1c1ccc(F)cc1
Potency [1]: 28.2 µM (active) | Potency [2]: inactive | Potency [3]: 12.6 µM (active)

CC(C)c1ncc([N+](=O)[O-])n1C
max activation [1]: -4.41% (inactive) | Potency [2]: inactive | Potency [3]: inactive

Nc1cc(Cl)c(NC2=NCCN2)c(Cl)c1
max activation [1]: -1.9% (inactive) | Potency [2]: inactive | Potency [3]: inactive

O=P(O)(O)OP(=O)(O)OP(=O)(O)O
max activation [1]: -6.54% (inactive) | Potency [2]: inactive | Potency [3]: inactive

CCN(CC)C(=O)c1cccnc1
max activation [1]: -3.83% (inactive) | Potency [2]: inactive | Potency [3]: inactive

CCCCCCCCCCCCCCCCCCOCC(COP(=O)([O-])OCC[N+](C)(C)C)OC (stereo not drawn)
max activation [1]: -1.53% (inactive) | Potency [2]: inactive | Potency [3]: inactive

Cc1onc(-c2c(F)cccc2Cl)c1C(=O)N[C@@H]1C(=O)N2[C@@H]1SC(C)(C)[C@@H]2C(=O)O
max activation [1]: -1.83% (inactive) and -3.33% (inactive) | Potency [2]: inactive | Potency [3]: inactive and 25.1 µM (active)

CC[C@@]1([C@@H]2O[C@@H]([C@H]3O[C@@](O)(CO)[C@H](C)C[C@@H]3C)C[C@@H]2C)CC[C@H]([C@]2(C)CC[C@]3(C[C@H](O)[C@@H](C)[C@@H]([C@@H](C)[C@@H](OC)[C@H](C)C(=O)O)O3)O2)O1 (stereo in doubt)
max activation [1]: -15.4% (inactive) | Potency [2]: inactive | Potency [3]: inactive

CC1(C)S[C@@H]2[C@H](N3C(=O)C(c4ccccc4)NC3(C)C)C(=O)N2[C@H]1C(=O)O (stereo partly drawn)
max activation [1]: -2.27% (inactive) | Potency [2]: inactive | Potency [3]: inactive

C(=C\c1ccncc1)/c1ccccc1
Potency [2]: inactive | Potency [3]: inactive

CC(C)C[C@@H]1NC(=O)[C@H](CCCN)NC(=O)[C@H](C(C)C)NC(=O)[C@@H]2CCCN2C(=O)[C@@H](Cc2ccccc2)NC(=O)[C@H](CC(C)C)NC(=O)[C@H](CCCN)NC(=O)[C@H](C(C)C)NC(=O)[C@@H]2CCCN2C(=O)[C@@H](Cc2ccccc2)NC1=O (cyclo(V[Orn]L[dF]PV[Orn]L[dF]P))
max activation [1]: -16.3% (inactive) | Potency [2]: inactive | Potency [3]: inactive

N#Cc1c(N(CC(=O)O)CC(=O)O)sc(C(=O)O)c1CC(=O)O
max activation [1]: -5.61% (inactive) | Potency [2]: inactive | Potency [3]: inactive

COc1cccc(-c2ccc(/C=C\CN3CCCCCC3)cc2Cl)c1
Potency [4]: 44.6 µM (active) | Potency [5]: 35.4 µM (active) | Potency [6]: 56.1 µM (active) | Potency [7]: 1.22 µM (active) | Potency [8]: inactive

C[C@]12O[C@H](C[C@]1(O)CO)n1c3ccccc3c3c4c(c5c6ccccc6n2c5c31)CNC4=O
max activation [1]: -24.6% (inactive) | Potency [2]: inactive | Potency [3]: inactive

CC(C)[N+]1(C)[C@@H]2CC[C@H]1CC(OC(=O)C(CO)c1ccccc1)C2 (stereo partly drawn)
max activation [1]: -2.6% (inactive) | Potency [3]: inactive

CC(C)(Oc1ccc(C2CCCc3ccccc32)cc1)C(=O)O (stereo not drawn)
max activation [1]: -3.77% (inactive) | Potency [2]: inactive | Potency [3]: inactive

O=C1[O][Bi][O]c2ccccc21
max activation [1]: -4.48% (inactive) | Potency [2]: inactive | Potency [3]: inactive
